PubChem BioAssay (NCI)
This is part of a sample that, as a whole, favours compounds with a hit. Of some 83,000 tested, about 20% had one in any assay.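 Single-dose data. Exposure time 48 hours. Values below 10 considered active.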 The source made the active and inactive calls.

What follows are compounds tested on A498 renal (assay: NCI-60 one-dose screen, 48 h (100 = growth as untreated, 0 = no growth, -100 = all killed)). Conditions: 10 µM unless noted.
In the case of `O=S(=O)(NCCCNc1nccc(-c2[nH]c(-c3ccccc3)nc2-c2ccc(F)c(O)c2)n1)c1cccc(F)c1`, the growth is reported as 93.5% (inactive).
With `Cn1cc(-c2cc3ncnc(Nc4ccc(NC(=O)Nc5cc(C(C)(C)C)on5)cc4)c3s2)cn1` the growth was 16.4% (inactive).
With `Cn1ncc2c(C(=O)c3ccc(F)cc3)nc(C(C)(C)C)nc21` the growth was 58.4% (inactive).
`N#Cc1c(-c2cccs2)cc(-c2cnccn2)nc1SCC(=O)N/N=C/c1ccc(Cl)cc1` was tested, and the growth was 87.1% (inactive).
With `O=C(/C=C/c1cc(Cl)ccc1Cl)Nc1ncc(Cc2ccc(Cl)cc2)s1` the growth was -32.8% (active).
For `CNC(=O)c1cc(N2CCc3cc(NC(=O)Nc4ccc(N5CCN(C)CC5)c(C(F)(F)F)c4)ccc32)ccn1`, the growth was 76.9% (inactive).
For `CCc1cc(O)ccc1Nc1cc(-c2ccc(-n3cccn3)cc2)[nH]n1`, the growth was 92.9% (inactive).
For `COc1ccc2[nH]cc(-c3nc(N)nnc3-c3cn(C)c4ccc(Br)cc34)c2c1`, the growth was -1.71% (active).
With `CCCCCCCCCCCC(=O)NC(C)(C)C(=O)N1CCCC1C(=O)NC(C)(C)C(=O)NC(C)(C)C(=O)N1CCCC1C(=O)NC(C)(C)C(=O)NC(C)(C)C(=O)N1CCCC1C(=O)NC(C)C(=O)NCCC(=O)NC(C)C(=O)NC(C)(C)C(=O)NC(C)(C)C(=O)NC(C)(C)C(=O)NCCC(=O)NC(C)(C)C(=O)NC(C)(C)C(=O)NC(C)(C)C(=O)NC(C)C(=O)NCCC(=O)O` (stereo not drawn) the growth was -98.5% (active).
For `CCCc1[nH]c(-c2cc(N)ccc2Cl)c2c1C(=O)CCCC2`, the growth was 108% (inactive).
For `CC1=C(C)C(=O)C(Nc2ccc(C)cc2)=C(Br)C1=O`, the growth was 97.2% (inactive).
With `O=S(=O)(Oc1ccc(-c2cn3ccsc3n2)cc1)c1cccc(C(F)(F)F)c1` the growth was 86.8% (inactive).
For `C#CCOc1cccc(/C(N)=N/C(N)=N/c2nc3ccccc3s2)c1`, the growth was 122% (inactive).
With `CCOC(=O)c1c(NC(=O)c2ccc(C(F)(F)F)cc2)sc2c(CN3CCN(C)CC3)c(O)ccc12` the growth was -6.72% (active).
For `Cc1ccc(NC(=O)Nc2nc3ccc([N+](=O)[O-])cc3s2)cc1`, the growth was -34.8% (active).
With `CCOC(=O)c1c(NCC(=O)Nc2cccc([N+](=O)[O-])c2)sc(C(C)=O)c1C` the growth was -75.3% (active).
In the case of `O=C(CCCCCCNC(=O)C(O)(O)C(F)(F)F)Nc1ccc(Br)cc1`, the growth is reported as -13.9% (active).
In the case of `Cc1ccccc1N1CCN(C2=C(Cl)C(=O)c3ncccc3C2=O)CC1`, the growth is reported as 111% (inactive).
With `O=C1[C@@H]2Cc3c([nH]c4ccccc34)[C@H](c3ccc(Br)cc3)N2C(=O)CN1C1CCN(Cc2c(Cl)cccc2Cl)CC1` the growth was 103% (inactive).
With `Cc1ccc(CSC2=C(Cl)CN(c3ccc(Cl)cc3)C2=O)cc1` the growth was 113% (inactive).
In the case of `COC(=O)CCCNCCCn1ccc2cc(NCc3cccc(-c4ccccc4)c3C)ccc21`, the growth is reported as 16.4% (inactive).
With `C#CCOc1ccccc1/C=N/Nc1nc(-c2ccc(Cl)cc2)cs1` the growth was 81.4% (inactive).
In the case of `CC(=O)c1c([Si](C)(C)C)c2cc(C#N)ccn2c1C(=O)c1ccc(Br)cc1`, the growth is reported as 78.9% (inactive).
In the case of `O=C(COc1ccc(/C=C2\C(=O)Nc3ccc(F)cc32)cc1)Nc1ccccc1`, the growth is reported as 99% (inactive).
For `COc1ccc(CC(C)=C(c2ccc(OCCN3CCCC3)cc2)c2ccc(OCCN3CCCC3)cc2)cc1`, the growth was -87.5% (active).
`O=C(CSc1nc2ccccc2c(=O)n1-c1ccc(S(=O)(=O)Nc2ccc(Cl)nn2)cc1)Nc1ccc(S(=O)(=O)Nc2ccc(Cl)nn2)cc1` was tested, and the growth was 104% (inactive).
`C=C(C)[C@@H]1CC[C@]2(COP(=O)(OCC)OCC)CC[C@]3(C)[C@H](CC[C@@H]4[C@@]5(C)CC[C@H](OP(=O)(OCC)OCC)C(C)(C)[C@@H]5CC[C@]43C)[C@@H]12` was tested, and the growth was 66.4% (inactive).
In the case of `COC(=O)c1cccc(NC2=C(Cl)C(=O)C(C)=C(C)C2=O)c1`, the growth is reported as 87.7% (inactive).
For `Cn1cc(-c2nc(N)nnc2-c2c[nH]c3ccc(Br)cc23)c2cc(F)ccc21`, the growth was 98.9% (inactive).
`O=C(O)c1ccc(-n2c(=O)n(-c3cccc(C(F)(F)F)c3)c(=O)c3cc(-c4ccc(F)cc4F)ccc32)cc1` was tested, and the growth was -20.5% (active).
For `O=C1[C@H]2Cc3c([nH]c4ccccc34)[C@H](c3ccc(Br)cc3)N2C(=O)CN1C1CCN(CC2CCCCC2)CC1`, the growth was 79.3% (inactive).
For `C#Cc1nc(/C=C/CCCCCCC(=O)NO)cs1`, the growth was 73.9% (inactive).
For `C#CCN(C)CCCOc1ccc(NC(=O)CCCCCCCCC(=O)NO)cc1Cl`, the growth was 81.1% (inactive).
